# Bioassay records (PubChem BioAssay)
# ELG1 DNA repair: inhibitors of ELG1-dependent DNA repair in HEK293T cells | HEK293T ELG1-luciferase reporter, luminescence, 16 h; DNA damage induced by 5-fluorouridine | AID 504467 | Potency, µM (series often up to 46.1 µM), for the others: top-dose activity change, negative = inhibition, hits mostly inhibitors | hit rate 2.3% among 330,000; note: potency is the fitted concentration of half-maximal effect; nearly all actives have a fitted effect of over 55% in size
#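 In this reporter screen, reduction of luminescence relative to DMSO vehicle indicated activity. Compounds and 5-fluorouridine were added together to 2,000 cells per well, incubated for 16 hr at 37 °C, then developed with ONE-Glo.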
# HT1080 IDH1KD tx: kills HT-1080 cells with IDH1 knockdown; AID 686971; hit rate 2% among 360,000; HT-1080 IDH1 knockdown viability, ATP luminescence, 48 h; Potency, µM (top dose mostly 46.1 µM), for the others: at the top dose activity, negative = toxicity, hits mostly cytotoxic;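 note: potency is the fitted concentration of half-maximal effect; 0% = DMSO wells and -100% = cell-free medium wells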
#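 Viability of IDH1-knockdown HT-1080 fibrosarcoma cells was assessed by CellTiter-Glo after 48 h at 37 °C with titrated compound; concentration-effect curves were classified by fit quality and response size.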
# DT40 TDP1 CPT: DT40-hTDP1 cell growth loss with CPT; Potency, µM (highest dose often 46.2 µM), without a hit: at the top dose activity change, negative = growth inhibition, usual class: inhibitors; hit rate 12% among 420,000; chicken DT40 Tdp1-/-;hTDP1 cells + 20 nM CPT, ATP luminescence, 48 h; note: potency is the fitted concentration of half-maximal effect; nearly all actives have a fitted effect of over 55% in size
#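 Chicken DT40 Tdp1-/- cells complemented with human TDP1, 400 cells/well, exposed to compounds plus 20 nM camptothecin for at least 48 h at 37 C; viability read as ATP content by CellTiter-Glo luminescence.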
# HT1080NT lethal: kills 2HG-producing HT-1080-NT fibrosarcoma cells. HT-1080-NT fibrosarcoma viability, CellTiter-Glo ATP luminescence, 48 h. Potency, µM (doses to about 46.1 µM), for the others: top-dose activity, negative = less viability, usual class: cytotoxic. hit rate 1.6% among 360,000;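 note: NT is the 2HG producing partner of a matched IDH1 knockdown line; potency is the fitted concentration of half-maximal effect; 0% = DMSO-treated cells and -100% = media-only wells without cells; nearly all actives have a fitted effect of over 55% in size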
#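 HT-1080-NT; 750 cells/well; 5% FBS RPMI; 48 h compound, 37 degrees C; CellTiter-Glo luminescence; curve fitting and curve-class assignment.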
# DT40 TDP1 no CPT: qHTS for Inhibitors of human tyrosyl-DNA phosphodiesterase 1 (TDP1): qHTS in cells in absence of CPT; DT40 Tdp1-/- hTDP1 cells, no CPT, ATP luminescence, 48 h; Potency, µM (top dose mostly 46.2 µM), for the others: at the top dose activity change, negative = growth inhibition, most hits filed as inhibitors; hit rate 15% among 420,000; AID 686978, 2013; note: potency is the fitted concentration of half-maximal effect; nearly all actives have a fitted effect of over 55% in size
#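 Stably hTDP1-transfected Tdp1-null chicken DT40 cells were treated with library compounds minus camptothecin and grown for at least 48 hr at 37 °C, after which cellular ATP was quantified by luminescence.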
# IL-1B inflam inh: inhibitors of inflammasome signaling (IL-1 beta secretion); THP-1 LPS/ATP IL-1B secretion, AlphaLISA, 16 h; stronger effect = lower value; activity change, % at 57.5 µM; hit rate 4.7% among 360,000; in the data active = activity change below about -50%; inconclusive = mostly about -30% to -49%
#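 Secreted IL-1B measured by AlphaLISA bead assay after 16 h compound exposure of THP-1 cells; compounds (final up to 57.5 uM) added 1 h before LPS (250 ng/mL) and ATP (1.25 mM) stimulation; lower signal means less secretion.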
# * marks the source's active call; other numbers are inactive results; u = inconclusive; x = no result shown; [ ] = remark or other dose. Only some compounds are listed: those with a hit (about 19% of all), similar ones and a draw of the others. Unless noted, calls come from the whole dose curve; as a rule, active = well fitted curve in the direction sought with a large enough effect; inconclusive = small, poorly fitted or top-dose-only effect, or another doubt; inactive = no such curve, though single readings can be large; an effect the other way counts as inactive or inconclusive. Unless noted, % is set by controls: 0 for no effect and ±100 for the full control effect.
SMILES,ELG1 DNA repair,HT1080 IDH1KD tx,DT40 TDP1 CPT,HT1080NT lethal,DT40 TDP1 no CPT,IL-1B inflam inh
Cc1cnc(C)c(-c2cccc3c2OC(CNC(=O)CN2C(=O)c4ccccc4C2=O)C3)n1 (stereo not drawn),x,x,13%,x,-2%,x
O=C(COC(=O)CCS(=O)(=O)c1ccccc1)Nc1ccc(N2CCCCC2)cc1,u,-1%,3%,-1%,-21%,-7
O=[N+]([O-])c1ccc(-c2c[nH]c(=S)[nH]2)cc1,u,5%,16µM*,0%,u,12
COc1ccc(NC(=O)CN2C(=O)C(C)Oc3ccccc32)cc1OC (stereo not drawn),-2%,-4%,-28%,-6%,u,30
Cc1cc2cc3c(cc2nc1SCC(=O)N1c2ccccc2CC1C)OCO3 (stereo not drawn),u,2%[9.24 µM],u,u,21µM*,-10
Cc1cc(OCC(=O)Nc2cc(S(=O)(=O)N3CCOCC3)ccc2N2CCCC2)ccc1C(C)C,1%,1%,12µM*,8%,8.2µM*,u
COC(=O)C1=CN(c2ccc(C(C)(C)C)cc2)C(N)=C(C#N)C1c1ccc(OC)cc1 (stereo not drawn),x,-2%,u,-5%,u,-13
O=S(=O)(O)CCCS(=O)(=O)O,x,x,3%,x,-4%,x
Clc1cccc(-c2nnc(-c3ccno3)o2)c1,10%,2%,0%,12%,6%,3
CCOC(=O)c1c(C)[nH]c(C(=O)N/N=C/c2cc([N+](=O)[O-])ccc2O)c1C,-13%,u,6.5µM*,-26%,6.5µM*,96
Cc1ccccc1C(=O)N(C)[C@H]1C[C@H]2c3[nH]c4ccccc4c3CCN2C(=O)[C@H]1[C@H](C)O,x,1%,u,-10%,21µM*,-15
Cc1ccc(S(=O)(=O)N2CCCc3cc(NC(=O)c4ccc(C(C)(C)C)cc4)ccc32)cc1,x,x,4.1µM*,x,3.7µM*,x
O=C(N/C=N/OCc1ccc(Cl)cc1Cl)NOCc1c(Cl)cccc1Cl,x,16µM*,21µM*,16µM*,23µM*,-5
O=C(N/N=C\c1ccc(COc2ccc([N+](=O)[O-])cc2)o1)c1ccc(Cl)cc1,-22%,-26%,u,-15%,u,-60*
CCc1c(C)nc2ncnn2c1NCCc1ccc(OC)c(OC)c1,12µM*,-16%,15µM*,-6%,13µM*,15
COc1cc(/C=N/NC(=O)CCn2nnc3ccccc32)ccc1O,21%,16%,41%,9%,0%,12
O=C(Nc1ccc(F)c(Cl)c1)C1CCCN(c2cnccn2)C1 (stereo not drawn),1%,0%,u,13%,u,0
Cc1cc(C)n(-c2ccc(C(=O)Nc3ccc(C)c(S(=O)(=O)N(C)C)c3)cc2)n1,18µM*,u,u,u,u,-78*
Cc1noc(C)c1-c1ccc(C(=O)NCC(C)C)c2occc12,x,5%,u,11%,u,-1
COc1cccc(CNC(=O)Cc2csc(NC(=O)Nc3ccccc3OC)n2)c1,u,7%,u,4%,21µM*,-14
CC1CN(C(=O)N2c3ccccc3Sc3ccccc32)C(C)CC1=O (stereo not drawn),-9%,u,u,-26%,u,0
CCOC(=O)Nc1ccc(Oc2ccccc2)cc1,u,6%,u,-8%,u,0
Cc1cccc2cc(/C=N/Nc3ccc(C(=O)O)cc3)c(Cl)nc12,u,-20%,-26%,0%,u,19
CCOc1ccc(OCc2ccc(C(=O)NC(C)(C)C)o2)cc1,u,-20%,7.3µM*,-5%,u,u
CC(C)(C)c1cc(-n2ccnc2)n2ncc(-c3ccc(Cl)cc3)c2n1,u,3%,u,-1%,u,-1
SMILES,ELG1 DNA repair,HT1080 IDH1KD tx,DT40 TDP1 CPT,HT1080NT lethal,DT40 TDP1 no CPT,IL-1B inflam inh
O=C(NCc1ccc(Cl)cc1)c1ccc(S(=O)(=O)N2CCCCC2)cc1,-1%,0%,-5%,-2%,u,7
CCc1nccn1-c1cc(C(C)(C)C)nc2c(-c3ccc(Cl)cc3)cnn12,u,12%,u,12%,18µM*,-7
CC1CCN(S(=O)(=O)c2ccc(NC(=O)CNC3CCCCC3)cc2)CC1,-12%,-3%,u,-2%,u,-87*
Cc1ccc(S(=O)(=O)N(C)CCN(C)c2nc(-c3cccs3)nc3ccccc23)cc1,x,23%,u,12%,20µM*,x
COc1cccc(C(=O)O[C@@H]2[C@H](Cc3ccccc3)NS(=O)(=O)[C@H]3C[C@@H]4C=C[C@]23O4)c1,11%,9%,-13%,6%,-13%,-8
O=C(N=Nc1c(O)[nH]c2ccc(F)cc12)c1ccc(NS(=O)(=O)c2cccs2)cc1,-6%,14%,33%,1%,10%,13
Cc1cc(/C=c2\sc3nc4ccccc4n3c2=O)c(C)n1-c1ccc(C(=O)O)cc1,u,27%,13µM*,4%,13µM*,0
COc1ccc(-c2cnc3c(NC(C)=O)cc(-c4ccc(S(C)(=O)=O)cc4)cn23)cc1OC,x,2%,u,-21%,18µM*,-26
COc1ccc(C(=O)Nc2ccccc2)cc1NC(=O)c1ccc([N+](=O)[O-])cc1,-24%,-13%,-27%,0%,u,-63*
C=CCn1c(=O)c2ccccc2n2c(SCC(=O)Nc3sc(C)c(CC)c3C(=O)OCC)nnc12,u,-1%,u,11%,16µM*,-28
CCCN(CCC)C[C@@H]1CCCCN1CCNC(=O)N1c2ccccc2C(=O)Nc2cccnc21,x,x,-8%,x,-5%,x
CCN(CC)C(=O)N1CCN(Cc2ccc3c(c2)OCO3)CC1,-2%,20%,5%,11%,0%,-24
CC(=O)c1sc(=S)n(-c2ccc(Cl)cc2)c1C,-2%,-1%,18µM*,2%,u,20
CCN(CCO)Cc1csc2ccc(Cl)cc12,-4%,17%,0%,17%,3%,13
Cc1ccc(Sc2ccc(N3CCCC(C(=O)Nc4ccc(F)cc4F)C3)nn2)cc1 (stereo not drawn),x,x,15µM*,x,18µM*,x
